{"source": "PubChem BioAssay", "data": [{"tested_on": "Neuregulin-1 EGF-like domain", "assay": "binders of neuregulin-1 EGF-like domain, primary screen, biochemical, small-molecule microarray, 635 nm fluorescence (AID 1081);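 also: binding of the protein to compounds printed on small-molecule microarray slides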", "conditions": "small-molecule microarray binding, higher = more signal", "values": [{"smiles": "CCOC(=O)C[C@H]1[C@H](OC(=O)Cc2ccc3c(c2)OCO3)[C@@H](NC(=O)c2ccc3ccccc3c2)c2cc(OCCCO)ccc2N1C(=O)Cc1ccc(OC)cc1", "composite z-score": 0.358}, {"smiles": "O=C(NCc1ccccc1)c1ccc(Br)cc1[N+](=O)[O-]", "composite z-score": 0.341}, {"smiles": "CC(C)(C)OC(=O)CC[C@]1(C(=O)N2CCCCC2)N=C(c2ccc(OCCCO)cc2)O[C@H]1c1ccccc1", "composite z-score": 1.27}, {"smiles": "C=CCNC(=O)[C@@H]1[C@H]2C(=O)O[C@H](c3ccccc3)[C@H](c3ccccc3)N2[C@H](c2ccc(OCCO)cc2)[C@@]12C(=O)N(C(=O)OCCOC)c1ccc(C#CC3(O)CCCCCC3)cc12", "composite z-score": 1.03}, {"smiles": "CCCC=C(CCC)[C@@H](NS(=O)(=O)c1ccc(C(F)(F)F)cc1)c1ccc(-c2ccccc2)cc1", "composite z-score": 1.02}, {"smiles": "NC(=O)NCC#Cc1ccc2c(c1)[C@]1(C(=O)N2)[C@H](C(=O)N2CCCCCCC2)[C@H]2C(=O)O[C@H](c3ccccc3)[C@H](c3ccccc3)N2[C@@H]1c1ccccc1OCCO", "composite z-score": 0.589}, {"smiles": "C=C[C@H](OC)[C@@H](OC(=O)Nc1ccc(SC)cc1)c1ccc(O)c(F)c1", "composite z-score": 1.03}, {"smiles": "CO[C@H]1COC(=O)CC=C[C@H](C)COC(=O)[C@@H](OCc2ccccc2)C=C[C@@H]1C", "composite z-score": 0.958}, {"smiles": "CC(C)C[C@@H]1NC(=O)[C@H]2C[C@@H](C(=O)NCCCCCC[N+](C)(C)C)[C@@H](c3ccc(O)cc3)N2C1=O", "composite z-score": 1.41}, {"smiles": "CO[C@H]1COC(=O)[C@@H](C)NC(=O)CC=C[C@@H](C)[C@H](OC)COC(=O)CC=C[C@@H]1C", "composite z-score": 0.479}, {"smiles": "C=CC[C@@]12N=C(c3ccc(OCCCO)cc3)O[C@@H]1c1ccccc1CN(Cc1ccccc1)C2=O", "composite z-score": 1.16}, {"smiles": "COc1ccc([Si](C)(C)[C@@H]2[C@@H](CC(=O)N(CCO)Cc3ccccc3)O[C@]3(C(=O)N(Cc4cccc(N5CCC5=O)c4)c4ccccc43)[C@H]2C)cc1", "composite z-score": 1.13}, {"smiles": "CN(C)CCCC[C@@H]1NC(=O)[C@@H]2C[C@H](C(=O)O)[C@H](c3ccc(O)cc3)N2C1=O", "composite z-score": 1.28}, {"smiles": "CCOC(=O)C1=CCC(c2cccc3ccccc23)N(S(=O)(=O)c2ccc(C)cc2)C1", "note": "(centres undefined)", "composite z-score": 1.01}, {"smiles": "CO[C@@H]1COC(=O)CC=C[C@@H](C)[C@H](OC)COC(=O)CC=C[C@H]1C", "composite z-score": -0.366}, {"smiles": "C=C(COC)/C(=C/C[C@H](OC(C)=O)c1ccc(OCCO)cc1)c1cnc2ccccc2c1", "composite z-score": 0.99}, {"smiles": "CO[C@H]1O[C@H](CO)[C@@H](OC(=O)Nc2ccc(Oc3ccccc3)cc2)[C@H](OC(=O)Nc2ccccc2-c2ccccc2)[C@H]1OC(=O)Nc1ccccc1-c1ccccc1", "composite z-score": 1.35}, {"smiles": "CCC1=C2CN(Cc3ccccc3Br)[C@@H]([C@@H](O)Cc3ccccc3)C2C=CCC1", "note": "(some centres undefined)", "composite z-score": 0.817}, {"smiles": "[N-]=[N+]=NCc1ccccc1C[C@@]1(C(=O)N2CCOCC2)N=C(c2ccc(OCCCO)cc2)O[C@@H]1c1ccccc1N=[N+]=[N-]", "composite z-score": 1.26}, {"smiles": "C=CC(=O)O[C@@H](Cc1ccccc1)[C@H]1C2C=CCCC=C2CN1Cc1cccc(Cl)c1", "note": "(some centres undefined)", "composite z-score": -1.2}, {"smiles": "NC(=O)[C@H]1[C@@H]2C(=O)O[C@@H](c3ccccc3)[C@@H](c3ccccc3)N2[C@@H](c2ccc(O)cc2)[C@]12C(=O)Nc1ccc(C#CCCO)cc12", "composite z-score": 1.12}, {"smiles": "NC(=O)NCC#Cc1ccc2c(c1)[C@]1(C(=O)N2)[C@H](C(N)=O)[C@H]2C(=O)O[C@H](c3ccccc3)[C@H](c3ccccc3)N2[C@@H]1c1ccccc1OCCO", "composite z-score": -0.0706}, {"smiles": "C=CC[C@]1(C(N)=O)N=C(c2ccc(OCCCO)cc2)O[C@H]1c1ccccc1CN=[N+]=[N-]", "composite z-score": 1.34}, {"smiles": "C[N+](C)(C)CCCCNC(=O)[C@@H]1C[C@@H]2C(=O)N3CCC[C@H]3C(=O)N2[C@@H]1c1cccc(OCCO)c1", "composite z-score": 1.03}, {"smiles": "O=C1O[C@H](c2ccccc2)[C@H](c2ccccc2)N2[C@H]1[C@@H](C(=O)Nc1nc3ccccc3s1)[C@]1(C(=O)Nc3ccc(C#CC4(O)CCCCCC4)cc31)[C@H]2c1ccc(O)cc1", "composite z-score": 1.14}, {"smiles": "COc1ccc(C(O)C2C=CC3C(=O)N(C)C(=O)C3N2N2CCCCC2)cc1OCc1ccccc1", "note": "(centres undefined)", "composite z-score": 1.27}, {"smiles": "CC1=C([C@H](O)CCc2ccccc2)[C@H](CO)[C@@H]2C(=O)N(Cc3ccccc3)C(=O)[C@@H]2C1", "composite z-score": -0.107}, {"smiles": "C=C[C@H](OC)[C@@H](OC(=O)Nc1ccc(SC)cc1)c1ccc(OC)c(O)c1", "composite z-score": 0.164}, {"smiles": "CC(C)(C)OC(=O)CC[C@@]1(C(=O)NCc2ccccc2)N=C(c2ccc(OCCCO)cc2)O[C@@H]1c1ccccc1", "composite z-score": 1.27}]}]}
